# Screening data from PubChem BioAssay.
# The entries come from a sample that favours hits as a whole.
# RBX1-CUL1 inh = inhibitors of human ROC1-CUL1 ubiquitin ligase activity. P62877+Q13616. in vitro K48 di-Ub FRET, acceptor:donor ratio, 45 min. inhibition, % at 10 µM. 140,000 compounds, 0.6% hits; in the data active = inhibition above about 25%
# Target sequence (P62877 whole entry, looked up): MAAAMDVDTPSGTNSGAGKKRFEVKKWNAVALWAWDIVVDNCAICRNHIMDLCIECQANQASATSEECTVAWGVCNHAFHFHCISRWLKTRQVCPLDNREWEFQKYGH
# Target sequence (Q13616 whole entry, looked up): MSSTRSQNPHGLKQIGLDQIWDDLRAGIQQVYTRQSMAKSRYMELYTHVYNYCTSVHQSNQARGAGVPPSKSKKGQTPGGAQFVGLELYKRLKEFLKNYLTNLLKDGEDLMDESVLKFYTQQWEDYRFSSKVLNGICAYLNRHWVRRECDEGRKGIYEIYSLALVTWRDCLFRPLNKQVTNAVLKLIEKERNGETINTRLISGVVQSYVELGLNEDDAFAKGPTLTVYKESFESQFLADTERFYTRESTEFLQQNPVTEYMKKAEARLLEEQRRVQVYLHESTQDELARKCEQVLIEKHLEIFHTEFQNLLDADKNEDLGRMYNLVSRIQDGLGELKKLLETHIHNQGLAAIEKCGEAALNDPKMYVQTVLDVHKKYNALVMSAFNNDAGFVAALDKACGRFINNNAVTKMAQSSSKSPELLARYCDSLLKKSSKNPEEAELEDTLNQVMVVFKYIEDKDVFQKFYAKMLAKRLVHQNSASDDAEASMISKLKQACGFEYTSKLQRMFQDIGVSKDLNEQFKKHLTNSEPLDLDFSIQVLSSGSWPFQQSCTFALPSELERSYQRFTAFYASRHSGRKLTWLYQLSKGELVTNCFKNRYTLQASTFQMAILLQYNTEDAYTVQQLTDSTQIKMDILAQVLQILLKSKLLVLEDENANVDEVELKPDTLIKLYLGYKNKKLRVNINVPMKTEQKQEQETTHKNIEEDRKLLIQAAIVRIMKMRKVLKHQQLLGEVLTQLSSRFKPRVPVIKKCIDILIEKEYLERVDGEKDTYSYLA
# Active calls of the source: *.
SMILES,RBX1-CUL1 inh
O=C(OCCOc1ccccc1)C(C(F)(F)F)C(F)(F)F,84.5*
O=C(O)c1ccc(/C=c2/sc3n(c2=O)C(c2cccs2)C2=C(N=3)c3ccccc3CC2)cc1 (stereo not given),55.8*
O=C1c2cc(Cl)ccc2OCC1Br (stereo not given),-5.9
Oc1ccc(-c2cnc3ccccc3n2)cc1O,83.8*
CCOc1cc(C(c2c(C)[nH][nH]c2=O)c2c(C)[nH][nH]c2=O)cc(I)c1OC,-7.5
COc1ccc(N=C2SC(=Nc3ccccc3)C(=Nc3ccccc3)N2c2ccc(OC)cc2)cc1,3.2
CCc1c(OC(C)=O)c2ccccc2n(C)c1=O,8.1
Cc1c(CC(=O)N(C)C)c2c(n1Cc1ccc(F)cc1)CCCC2=O,5.6
Cn1cc(C(c2cccs2)c2cn(C)c3ccccc23)c2ccccc21,3.3
CCN(CC)c1ccc(N=c2ssc3c2-c2cc(C)ccc2NC3(C)C)cc1,11.5
COc1ccc(/C=C2\C(=O)NN(c3ccc(Cl)cc3)C2=O)cc1OC,18.6
COc1ccc(O[C@@H]2O[C@@H]3COC(c4ccc(OC)cc4)O[C@H]3[C@H](O)[C@H]2NC(C)=O)cc1 (stereo not given in full),9.1
O=C(Nc1ccccc1)NC1CCCCC1NC(=O)Nc1ccccc1 (stereo not given),-2.5
O=C(Cc1cccnc1)NC1CCCN(CCc2ccccc2)C1 (stereo not given),-3.0
Nc1cccc(C(=O)OCC(=O)c2ccccc2)c1,-6.1
CNCc1cccc(OCc2ccccc2Cl)c1,-3.8
Cc1cccc(N(CN2C(=O)C3C4C=CC(C5CC45)C3C2=O)C(=O)c2ccccc2)c1 (stereo not given),-1.9
COc1cccc(/C=C2\C(=O)N(c3ccccc3)N=C2C)c1OC,-10.7
Cc1c(CC(=O)NCc2ccon2)c2c(n1CC1CCCO1)CCCC2=O (stereo not given),-1.1
CC1=NN(c2ccccc2)C(=O)/C1=C/c1ccccc1OCc1ccccc1C,3.0
O=C(Nc1ccc(N2CCCC2)c(Cl)c1)c1cccc2ccccc12,2.1
Cc1ccc(C)n1-c1cccc(Cl)c1Cl,3.3
CCN1CC=C2C(C#N)C(=N)C(C#N)(C#N)C(c3ccc(SC)cc3)C2C1 (stereo not given),67.9*
Cc1cc(Cl)c(S(=O)(=O)N2CCN(C)CC2)cc1OCC(N)=O,4.1
COc1ccc(CC2(CCC(=O)N3CCCC(c4ccccc4)C3)CCC(=O)N2)c2ccccc12 (stereo not given),5.0
SMILES,RBX1-CUL1 inh
CCOC(=O)NC1(C(Cl)(Cl)Cl)Oc2ccc(Cl)cc2O1 (stereo not given),1.7
Nc1c(C(=O)Nc2ccccc2C(=O)O)sc2nc3c(cc12)CCCCC3,35.4*
O=C(O)c1sccc1-c1ccsc1C(=O)O,-1.0
O=C(c1coc(COc2cccc3cccnc23)n1)N1CC[C@@H]2CCCC[C@H]2C1,56.6*
O=C(Cc1ccccc1)Nc1cc(Cl)ccc1O,-5.4
O=C1N=c2ccccc2=C1c1sc(Nc2ccc(O)cc2)nc1O,31.6*
CCOc1cc(/C=C2\C(=O)NN(c3ccccc3)C2=O)cc(Cl)c1OCCOc1ccc(OC)cc1,9.2
COc1ccc(C2C(C(=O)c3ccc(OC)c(C)c3)C(=O)C(=O)N2CCCN2CCOCC2)cc1 (stereo not given),1.1
CC1=NN(c2ccc(C)cc2)C(=O)/C1=C\c1cccnc1,82.0*
COc1ccc(-c2nc(S(=O)(=O)c3ccccc3)c(N3CCOCC3)o2)cc1OC,3.9
O=C(O)CCSc1ncnc2ccccc12,8.2
O=c1oc2c(cc(NS(=O)(=O)c3ccc4ccccc4c3)c3ccccc32)s1,12.3
Cc1cc(Cl)ccc1OCCCCCN1CCNCC1,-4.0
Cc1cc(=O)n(CC(=O)N2CCOCC2)c2c(C)cccc12,-2.4
CCOc1ccc(-n2c(CN3CCN(C(=O)c4ccco4)CC3)nc3ccccc3c2=O)cc1,-1.5
CC1=NN(c2ccccc2)C(=O)C1C(c1ccc(Cl)cc1)C1C(=O)N(c2ccccc2)N=C1C (stereo not given),61.1*
COc1cc(/C=C2/C(=O)N(c3ccc(Cl)c(Cl)c3)N=C2C)ccc1OCc1ccccc1,-0.5
c1ccc(OCc2noc(CN3CCC(c4nc5ccccc5o4)CC3)n2)cc1,-0.6
COc1c(S(=O)(=O)Nc2cccc(-c3cn4ccsc4n3)c2)ccc(Cl)c1Cl,-3.3
CCOC(=O)c1c(NC(=O)CSc2nc(-c3ccccc3)cc(C(F)(F)F)n2)sc2c1CCCC2,1.2
CC(=O)Nc1ccc(/C=N/NC(=O)CO)cc1,2.1
CN=C1CC=C(Br)C=C(C(=O)/C=C/c2ccc(Cl)cc2)C1=O,63.4*
Cc1ccccc1C(c1ccccc1)C1C(=O)c2ccccc2C1=O (stereo not given),-3.6
O=C1CCCc2c1c1cccc3c1n2CCC3,5.3
CC1=Nc2nc(CO)nn2C(=O)C1,11.6
SMILES,RBX1-CUL1 inh
CC1(O)CC(=O)C(C(=O)OCc2ccccc2)C(c2ccc(O)cc2)C1C(=O)OCc1ccccc1 (stereo not given),7.8
O=C(CSc1nc2ccccc2c(=O)[nH]1)c1ccc(O)c(O)c1,103.2*
CC(C)Oc1ccc(CC2=NC(=S)NC2=O)cc1,3.6
CCCc1nn2c(N)c(C=C3C=C(Br)C=CC3=O)c(=O)nc2s1,-3.3
CCCCCCN1C(=O)C2=C(c3cc(O)cc(O)c3)N(CCCCCC)C(=O)C2=C1c1cc(O)cc(O)c1,46.0*
CCOC(=O)NC(=O)c1cc2cc(Br)ccc2oc1=O,-0.4
O=C(CCc1nnc(Cc2ccc3c(c2)OCO3)o1)N(CCO)Cc1cccs1,5.7
CC(=O)Nc1nc2ccccc2n1Cc1ccc(F)cc1,0.3
COCCC(=O)NCc1cccnc1-n1cnc2ccccc21,-6.0
Cc1ccc(S(=O)(=O)Nc2cc(SCC(=O)O)c(O)c3ccccc23)c(C)c1,4.1
COC(=O)c1ccc(Cl)c(-c2ccc(/C=N/NC(=O)Cc3ccccc3)o2)c1,-5.0
COCC(=O)Nc1cc(C(=O)NC(CCSC)C(=O)OC)cc2ncn(CCc3ccccc3)c12 (stereo not given),-0.7
CC(C)(O)C(=O)/C=C/c1ccccc1,13.0
C/C(=N\N1C(=O)c2ccccc2NC1c1cccc(Cl)c1)c1ccccc1O (stereo not given),7.3
CCN(CC)c1ccc(/C=C2\SC(=S)N(N)C2=O)cc1,55.1*
CCOc1cc(/C=C2/C(=O)NN(c3ccc(I)cc3)C2=O)cc(Br)c1OC(C)=O,65.8*
Cc1ccc(NS(=O)(=O)c2ccccc2)c(O)c1,11.5
Cc1ccc2c(c1)nnn2S(=O)(=O)c1ccc([N+](=O)[O-])cc1,-5.3
O=c1cc(C2CCNCC2)nc(-c2ccc(CN3CC[C@@H](O)C3)cc2)[nH]1,6.5
C1=CC2c3c(ccc4ccccc34)NC(c3cccc4ccccc34)C2C1 (stereo not given),-6.4
COc1ccc(OCC(=O)NC(=S)Nc2cccc(OC)c2)cc1,-3.6
